Among the data in ChEMBL document CHEMBL1157539, “Thousands of chemical starting points for antimalarial lead identification” (Nature, 2010) are IFI values, retold here.

In all, about 13,000 compounds were measured (“IFI”: median about 4, highest 2% from about 17 on). For the sample, the highest values were picked, then their nearest neighbours and some compounds at random.

The nature of the assay: GSK_TCMDC: Inhibition Frequency Index (IFI). The number of non-kinase HTS assays where a compound showed > 50 % inhibition, expressed as a percentage of the number of such assays in which the compound was tested. In kind it is functional.
`COc1ccc(-c2csc(C(=O)NC3CCC(N4CCC(c5ccccc5C)CC4)CC3)c2)cc1` (stereo not drawn) yielded an IFI of 14%.

In the case of `Cc1cccc2nc(-c3ccc(-c4cccc(CNCc5ccccc5)c4)s3)[nH]c12`, the IFI worked out at 4.81%. The value for `COc1ccc(COc2cc(NCCCN)nc3ccccc23)cc1` was 0%; that for `Cc1ccc(Nc2nc(C)cc(NC3CCCC3)n2)cc1` was 21.3%. The value for `COc1c(OC)c(OC)c2ccccc2c1CNCCCCCCNCc1c(OC)c(OC)c(OC)c2ccccc12` was 14.8%; that for `COc1cc2cc(C(=O)Nc3ccccc3)c(N)nc2cc1OC` was 1.28%; that for `CN1CCN(c2ccc(Nc3ncc([N+](=O)[O-])c(Nc4ccccc4O)n3)cc2)CC1` was 6.99%. The value for `CC(N)(Cc1ccc(O)cc1)c1nnn[nH]1` (stereo not drawn) was 0%; that for `CCCCNC(=N)Nc1ccc(OCCCOc2ccc(NC(=N)NCCCC)cc2)cc1` was 2.99%; that for `Nc1nc(N)c2c(ccc3c2ccn3Cc2ccc(Cl)cc2)n1` was 13.2%.

`Cc1cccc(CNc2nc(C)cc(N[C@@H](Cc3ccccc3)C(=O)NC3CCCC3)n2)c1` displayed an IFI of 27.3%. With `CCCCCCNC(=N)c1ccc(OCCCCCOc2ccc(C(=N)NCCCCCC)cc2)cc1` the figure was 12.3%; with `COc1ccc(O)c(-c2sc(N=C(N)N)nc2-c2ccccc2)c1`, 8.09%; with `CC(C)CCCC(C)(C)NC[C@@H](O)[C@H](Cc1ccccc1)NC(=O)c1cccc(CCC2CC2)c1`, 22.4%. The value for `O=C(N[C@H]1CCN(Cc2ccc(OCCN3CCNCC3)c(Br)c2)C1)c1ccc(Cl)c(Cl)c1` was 6.9%. Consider `O=C(CCc1c[nH]cn1)Nc1ccc(-c2ccc(-c3nc4ccccc4[nH]3)cc2)cc1`, for which the IFI is 3.51%. The value for `Cc1[nH]cnc1CSCCN/C(=N\C#N)NCCCCCCCCN/C(=N/C#N)NCCSCc1nc[nH]c1C` was 1.49%; that for `COc1cc2nc(N3CCC(CNCc4ccc(-c5ccc(C(F)(F)F)cc5)cc4)CC3)nc(N)c2cc1OC` was 17.1%.

`Nc1c2ccccc2nc2cc([N+](=O)[O-])ccc12` registered an IFI of 6.92%.

With `O=[N+]([O-])c1ccc(C=NNc2nc3ccccc3[nH]2)cc1`, the IFI was 0%. `CC(C)c1cn2c3c(cc(C(=O)N[C@@H](Cc4ccccc4)[C@H](O)CNC4CCCCC4)cc13)N(C)S(=O)(=O)CC2` returned an IFI of 2.94%. With `Cc1ccc2cc(NCCCCCCCCON3C(N)=NC(N)=NC34CCCCC4)ccc2n1` the figure was 11.6%; with `CN(c1ccc(NC(=O)Nc2cccc(Cl)c2)cc1)c1ccnc(N)n1`, 6.9%; with `N#Cc1cc(C(=O)c2cc(Br)ccc2O)cn(C2CCCCC2)c1=O`, 2.78%. As for `Cc1ccc(NC(=O)Nc2ccccc2F)cc1-c1ccc(C(=O)Nc2ccncc2)cc1`, the IFI stood at 26.4%. The value for `Cc1ccccc1C1CCN(C2CCC(NC(=O)c3cc4cc(C(C)C)ccc4[nH]3)CC2)CC1` (stereo not drawn) was 19.6%; that for `CCN(CCNS(C)(=O)=O)c1ccc(N)c(C)c1` was 7.32%. In turn, `Nc1nc(N)c2c3c(ccc2n1)NCCC3` yielded an IFI of 2.48%. With `Cc1cc2cc(-c3ccc(CN)cc3)ccc2nc1N` the figure was 3.88%; with `Cc1sc(NC(=O)c2ccc([N+](=O)[O-])cc2Cl)c(C(N)=O)c1C`, 0.75%; with `COc1cc2ccccc2c(OC)c1CCNCCCCNCCc1c(OC)cc2ccccc2c1OC`, 14.5%. The value for `Cc1ccccc1Cc1cccc(/N=C(\N)Nc2ccc(Cl)cc2)n1` was 31.2%; that for `Nc1nccc2ccc(-c3cccc(OCc4ccccc4)c3)cc12` was 19.8%. With `COc1ccc2ccccc2c1CNCCCCCCNCc1c(OC)ccc2ccccc12` the figure was 9.93%; with `COc1cc(NC(=O)Nc2ccc([N+](=O)[O-])cc2OC)c(OC)cc1Cl`, 1.83%. As for `CC1(C)NC(N)=NC(=N)N1OCc1cccs1`, the IFI stood at 1.43%. The value for `CC(C)c1ccc(S(=O)(=O)Nc2cccc(CCN3CCC(N4CCCCC4)CC3)c2)cc1` was 9.52%; that for `OC(CNc1ccnc(Nc2ccccc2)n1)c1cccc(C(F)(F)F)c1` (stereo not drawn) was 12.2%; that for `Nc1nccc2ccc(-c3ccc(OCc4ccccc4)cc3)cc12` was 19.1%.

In the case of `CC(C)(C)c1ccc(OCCCON2C(N)=NC(N)=NC2(C)C)cc1`, the IFI was determined as 18.1%.

On to `Cc1ccc(NC(=N)Nc2ncccc2OCc2c(F)cccc2Cl)cc1`, for which the IFI amounted to 22%. With `CC(C)c1ccc(OCCCON2C(=N)N=C(N)NC2(C)C)cc1` the figure was 6.34%; with `Oc1ccc(CCNc2nc(NCc3ccccc3-c3ccccc3)nc(N3CCCNCC3)n2)cc1`, 18.2%; with `FC(F)(F)c1ccc2[nH]c(-c3ccc(-c4cccc(CNCC5CCCO5)c4)s3)nc2c1` (stereo not drawn), 7.92%. The compound `COc1cccc(-c2ccc3ccnc(N)c3c2)c1` gave an IFI of 7.87%. In the case of `O=C(Nc1ccc(F)cc1)c1cnc(N2CCN(c3ccncc3)CC2)c(Cl)c1`, the IFI is 8.51%. The value for `N=C(NCCCCC1CCCCC1)c1cccc(C(=N)NCCCCC2CCCCC2)n1` was 19.9%; that for `CC1(C)NC(N)=NC(=N)N1OCCCSc1ccccc1` was 2.26%. The value for `C[C@@]12C[C@@H](Nc3nc(NCCc4ccc(O)cc4)nc(N4CCNCC4)n3)C[C@@H](C1)c1cccc(Cl)c1O2` was 20.9%; that for `COc1ccc2c(CNCCCCCCNCc3c(OC)ccc4cc(OC)ccc34)c(OC)ccc2c1` was 7.38%; that for `Cc1cccc2nc(-c3cccc(-c4ccc(NC(=O)c5ccncc5)cc4)c3)[nH]c12` was 4.42%. `CC(Cc1ccc(OCCN2CCN(c3ccc(Cl)cc3)CC2)cc1)NCC(O)c1cccc(C(F)(F)F)c1` (stereo not drawn) displayed an IFI of 18.1%. On to `CNC(=O)c1cnc(Nc2ccc(OCC(O)CN(C)C)cc2)nc1Nc1cccc(OC)c1` (stereo not drawn), for which the IFI stood at 2.22%. The compound `COc1ccc2nccc([C@@H](O)CN3CCC(NCCOc4ccc(F)cc4F)CC3)c2c1` displayed an IFI of 1.59%. With `CCOC(=O)c1ccc(-c2cnc(N)c(-c3nc4cccc(C)c4[nH]3)c2)cc1` the figure was 0.69%; with `Oc1ccc(CCNc2nc(NCc3ccccc3Oc3ccc(C(F)(F)F)cc3)nc(N3CCNCC3)n2)cc1`, 20%; with `O=C(Nc1ccc(C(F)(F)F)cc1)NC1CCN(CCCCCNC(=O)C2CC2c2ccc(Cl)c(Cl)c2)CC1` (stereo not drawn), 11.1%. With `CN1CCN(c2ccc3[nH]c(-c4ccc(Cc5cc(Cl)ccc5OCc5ccccc5)o4)nc3c2)CC1` the figure was 24.7%; with `O=C(/C=C/c1ccc(Cl)c(Cl)c1)NCCCCCN1CCCN(C(=O)Nc2cccc(C(F)(F)F)c2)CC1`, 8.61%; with `CC(C)C1=C[C@H]2C[C@]3(C4OCCO4)[C@@H]4CC[C@@H](C)[C@H]4C[C@@]2(COCc2cccc(C#N)c2)[C@]13C(=O)OC(c1ccccc1)c1ccccc1`, 2.33%. The compound `CC(C)(C(=O)Nc1ccc(N2CCC3(CCCN(CC4CC4)C3)CC2)c(Cl)c1)c1cccc(C(F)(F)F)c1` had an IFI of 6.67%. With `COc1ccc2c(NN=Cc3ccc(N(C)C)cc3)ccnc2c1` the figure was 5.8%. With `N=C(N)Nc1nccc(NCc2ccccc2)n1` the figure was 5.3%; with `CCOc1cc(OCC)c2ccccc2c1CNCCCCCCNCc1c(OCC)cc(OCC)c2ccccc12`, 16%; with `O=C(Nc1ccc(Cl)cc1)c1ccc(CN2CCCN(Cc3cccc(Cl)c3)CC2)cc1`, 8.66%.

As to `COc1cccc(NC(=O)c2cc(Br)cc(N3CCN(c4ccncc4)CC3)c2)c1`, the IFI came to 12.5%. The value for `C[C@H]1CN(Cc2ccc(-c3cccc(CNC(=O)c4cccc(C(=O)c5ccc(Cl)c(Cl)c5)c4)c3)s2)CCN1` was 16.2%. The value for `CC(C)(C)c1ccc(NC(=O)c2ccc(CN3CCCN(Cc4cccc(Cl)c4)CC3)cc2)cc1` was 17.2%; that for `CCn1c(-c2nonc2N)nc2c(-c3cccc(NC(=O)Nc4ccc(C#N)cc4)c3)ncc(OCCCN)c21` was 15.7%. With `Cc1ccc(Nc2nccc(NCC(O)c3ccc(C(F)(F)F)cc3)n2)cc1` (stereo not drawn) the figure was 9.18%; with `O=C(Nc1ccc(C(F)(F)F)cc1)Nc1cccc([N+](=O)[O-])c1`, 19.1%. The compound `CCC[C@@H]([C@@H](CC1CCCCC1)C(=O)N[C@H](C(=O)Nc1nccc(N)n1)C(C)(C)C)N(O)C=O` registered an IFI of 2.86%. The value for `COc1ccc2nccc([C@@H](O)CN3CCC(NCc4nc5cc(F)cc(F)c5[nH]4)CC3)c2c1` was 3.65%.

In turn, `CN1CCN(CC2(Nc3nccc(NCc4ccc(Cl)cc4Cl)n3)CCCCC2)CC1` gave an IFI of 35.7%. With `COc1cc(C)cc(CN2CCC(Cc3ccccc3)CC2)c1O` the figure was 0.84%. The value for `O=C(Nc1ccc(Cl)cc1C(=O)Nc1cccc(F)c1)c1ccc([N+](=O)[O-])cc1` was 1.43%; that for `NC1=NC2(CCCCC2)N(OCCCCCCCCNc2nc(N)nc(N)n2)C(N)=N1` was 1.44%. The value for `Cc1nc(Nc2ccc(F)cc2)nc(N2CCc3cc(O)ccc3C2C)c1C` (stereo not drawn) was 8.63%; that for `O=C(Nc1cccc(F)c1)N[C@H]1CCN(CCCCCNC(=O)C2CC2c2ccc(Cl)c(Cl)c2)C1` (stereo partly drawn) was 19.4%.

In turn, `CC(CN1CCN(C)CC1)C(=O)Nc1ccc(-c2cccc(-c3nc4ccccc4[nH]3)c2)cc1` (stereo not drawn) gave an IFI of 4.59%.

`CCCCCNC(=N)c1ccc(OCCCCCOc2ccc(C(=N)NCCCCC)cc2)cc1` registered an IFI of 5%. Take `N=C(Nc1ccccc1)Nc1cccc(Cc2ccc([N+](=O)[O-])cc2)n1`: the IFI was determined as 19.9%. `CCOC(=O)c1ccc(NC(=O)N[C@H]2CCN(CCCCCNC(=O)/C=C/c3ccc(Cl)c(Cl)c3)C2)cc1`: the IFI is 7.91%. The compound `Fc1ccc2[nH]c3c(NCCN4CCCCC4)ncnc3c2c1` registered an IFI of 1.4%. `Cc1cccc2nc(-c3cccc(-c4cccc(NC(=O)c5csnn5)c4)c3)[nH]c12`: the IFI came to 2.7%. With `Cc1nc2nc(N)nc(N)c2c(C)c1Cc1ccc([N+](=O)[O-])cc1` the figure was 1.6%.

Regarding `O=C(NC1CCN(Cc2ccc3c(c2)OCCO3)CC1)c1ccc(-c2cccc(Cl)c2)s1`, the IFI worked out at 15.2%.

As for `Cc1ccc(C)c(NC(=O)Nc2ccc(C)c(-c3ccc(C(=O)Nc4ccncc4)cc3)c2)c1`, the IFI came to 14.1%.
